D2 ag-1 = Beta-Arrestin HTS for Positive Allosteric Modulators of the Human D2 Dopamine Receptor: Agonists; D(2) dopamine receptor (Homo sapiens), P14416; DiscoveRx PathHunter D2 beta-arrestin, luminescence, 90 min; 100% = 57 uM dopamine signal; activation, % (no concentration beside the values); 360,000 compounds, 0.084% hits; AID 624465, 2012; in the data active = activation above about 40%; inconclusive = between about 15% and that limit
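DiscoveRx PathHunter D2 beta-arrestin cells (2,100/well) attached overnight, then compound-stimulated 90 min at 37 C in HBSS/10 mM HEPES/0.1% Tween-20 buffer; beta-galactosidase complementation read by luminescence after 1 h at ambient temperature. Dopamine 57 uM final (EC100) as control.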
D2 PAM-1 = Beta-Arrestin HTS for Positive Allosteric Modulators of the Human D2 Dopamine Receptor: Potentiators. D(2) dopamine receptor (Homo sapiens), P14416. DiscoveRx D2 beta-arrestin cells, luminescence, 90 min; 100% = 57 uM dopamine signal. potentiation, % (no concentration beside the values). 360,000 compounds, 0.23% hits. AID 624464, 2012; in the data active = potentiation above about 50%; inconclusive = mostly about 30% to 49%
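PathHunter beta-arrestin assay in DiscoveRx D2 cells. Compounds were added with an EC20 of dopamine (50 nM final) for 90 min at 37 deg C. Luminescence was read 1 h after detection reagent, with 57 uM dopamine as the EC100 control.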
D2 ag-2 = HTS Assay for Allosteric Agonists of the Human D2 Dopamine Receptor: Primary Screen for Agonists | D(2) dopamine receptor (Homo sapiens), P14416 | HEK293 T-REx D2 cells, calcium flux agonist mode | activation, % at 2 µM | 340,000 compounds, 0.53% hits | AID 485358, 2010;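 active = activation over 3 SD above normal in the single-dose calcium agonist read, cut at about 30% in these data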; note: 0% is about no effect
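Agonism is scored from calcium flux in a force-coupled, inducible HEK293 cell line expressing D2, read kinetically for 180 s after compound addition against dopamine controls.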
D2 antagonist = HTS Assay for Allosteric Antagonists of the Human D2 Dopamine Receptor: Primary Screen for Antagonists | 340,000 compounds, 2% hits | inhibition, % at 10 µM | HEK293 TREx D2 cells, calcium flux, dopamine EC80 | D(2) dopamine receptor (Homo sapiens), P14416; in the data active = inhibition above about 30%; inactive = below that, where a call was filed; note: 0% is about no effect
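Cells plated overnight at 30 C with tetracycline; no-wash calcium dye, 30–90 min RT; 10 s baseline; compound pinned; 180 s read; EC80 dopamine added; another 180 s read.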
D2 PAM-2 = HTS Assay for Positive Allosteric Modulators of the Human D2 Dopamine Receptor: Primary Screen for Potentiators; D(2) dopamine receptor (Homo sapiens), P14416; HEK293 T-REx D2, calcium flux, EC20 dopamine potentiation; potentiation, % at 10 µM; AID 485347, 2010; 340,000 compounds, 0.34% hits;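 active = potentiation over 3 SD above the plate norm, cut at about 30% in these data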; note: 0% is about no effect
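Tetracycline-induced HEK293 T-REx cells force-coupled to calcium signalling expressed D2; compounds were pin-added after a 10 s baseline, read kinetically 180 s, then an EC20 dopamine challenge followed with a further 180 s calcium read.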
D3 ag = qHTS of D3 Dopamine Receptor Agonist: D3 Dopamine Receptor B-arrestin Agonist Confirmatory Assay | shares compounds with D2 ag-2 | Potency, µM (highest dose often 76.9 µM), for the others: at the highest dose activation, most hits filed as activators | 2,300 compounds, 4% hits | DiscoveRx D3 beta-arrestin cells, luminescence, 90 min;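 note: potency is the fitted concentration of half-maximal effect; 100% = dopamine control response; nearly all actives have a fitted effect of over 70% in size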
Target sequence (P35462 whole entry, looked up): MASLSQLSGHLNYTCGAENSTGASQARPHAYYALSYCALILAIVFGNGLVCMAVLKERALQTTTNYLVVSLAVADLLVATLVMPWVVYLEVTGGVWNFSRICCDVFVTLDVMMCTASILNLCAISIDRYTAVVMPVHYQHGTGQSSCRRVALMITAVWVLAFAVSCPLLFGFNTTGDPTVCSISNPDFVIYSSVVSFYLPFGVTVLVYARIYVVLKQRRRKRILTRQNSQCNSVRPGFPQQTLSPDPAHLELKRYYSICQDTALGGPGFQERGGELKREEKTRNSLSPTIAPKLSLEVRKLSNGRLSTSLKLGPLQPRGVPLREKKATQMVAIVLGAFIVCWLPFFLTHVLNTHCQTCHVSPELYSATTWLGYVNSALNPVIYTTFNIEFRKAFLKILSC
D2 ag-3 = qHTS of D3 Dopamine Receptor Agonist: D2 Dopamine Receptor B-arrestin Agonist Counterscreen; shares compounds with D2 ag-2; AID 720507, 2013; Potency, µM (top dose mostly 76.9 µM), inactives show at the top dose activation, hits mostly activators; 2,300 compounds, 5.9% hits; DiscoveRx PathHunter D2 beta-arrestin, luminescence, 90 min; response scale: percent relative to full dopamine signal; note: potency is the fitted concentration of half-maximal effect; % of control where 0% means no effect; nearly all actives have a fitted effect of over 70% in size
Starred values were filed as active, the others as inactive; u = inconclusive; x = no result shown. Rows were chosen to be rich in hits. Some 2.4% of all compounds tested hit in one or more screens of this group. Unless noted, calls come from the whole dose curve; as a rule, active = well fitted activation curve with a large enough effect; inconclusive = small, poorly fitted or top-dose-only effect; inactive = flat fitted curve, though single readings scatter.

SMILES	D2 ag-1	D2 PAM-1	D2 ag-2	D2 antagonist	D2 PAM-2	D3 ag	D2 ag-3
CC1(NC(=S)Nc2ccc3ccccc3c2)CCS(=O)(=O)C1 (stereo not given)	2	3	1	37*	-22	-1%	0%
CCc1ccc(S(=O)(=O)NCCc2csc3nc(-c4ccccc4)nn23)s1	x	x	0	x	3	x	x
Cc1sc2nc(CSCC(=O)Nc3ccc(C(F)(F)F)cc3)[nH]c(=O)c2c1C	2	0	1	-17	3	-6%	-2%
O=C1C=C(c2cccc(CO)c2)C[C@@H](c2ccc(Cl)cc2)C1	0	-3	0	52*	-2	-6%	5%
COc1ccc(C(=O)CN2CCN(c3ncccn3)CC2)cc1	14	-4	80*	39*	-33	26%	27%
Cc1cn2c(=O)cc(COC(=O)c3cccc(NC(=O)COc4ccccc4)c3)nc2s1	x	x	0	x	0	x	x
O=C(O)Cc1sc(N/N=C\c2ccncc2)nc1-c1ccccc1	u	2	10	-14	0	u	2%
Cc1ccn2c(=O)c(C(=O)NCCc3ccccc3)c(O)nc2c1	x	x	0	x	10	x	x
CCC(=O)N1CCc2cc(S(=O)(=O)CCC(=O)Nc3nc(C)cs3)ccc21	11	-8	64*	10	-20	11%	11%
O=C(c1ccco1)N1CCN(CCCCOc2ccc(F)cc2)CC1	u	12	x	x	x	1µM*	u
Cn1c(CCN2CCN(c3ccccn3)CC2)nc2cc(NS(=O)(=O)c3ccccc3)ccc21	13	-25	x	x	x	u	u
O=C(Cn1cc2c(n1)CCCC2)NCCCN1CCN(c2ccccc2F)CC1	-1	-8	18	76*	-30	-6%	3%
COc1ccc(C2(C)NC(=O)N(CC(=O)Nc3cccnc3Cl)C2=O)cc1 (stereo not given)	-8	-10	1	-5	-13	x	x
O=C(Nc1nccs1)c1cccnc1	-2	-5	1	12	-7	-4%	-1%
COc1ccc(NC(=O)COC(=O)CNC(=O)c2cccs2)cc1Cl	5	0	-2	8	0	0%	2%
O=C(CCS(=O)(=O)c1cc2c(cc1Cl)NC(=O)CO2)NCCc1ccccc1	-7	0	1	-3	-3	x	x
COc1ccc(C(=O)N2CCC(N3CCN(c4ccccc4)CC3)CC2)cc1	12	-25	71*	57*	-20	u	u
Cc1cccc(-n2c(C)cc(C(=O)C(=O)Nc3ccccc3F)c2C)c1C	x	x	0	x	x	x	x
CN(CC(=O)NCCN1CCN(c2ccccc2)CC1)S(=O)(=O)c1ccc2c(c1)CCC(=O)N2	1	-6	82*	75*	-22	u	u
Cc1ccc(C)c(NC(=O)CCc2c(C)nn(-c3ccc(N4CCCC4)nn3)c2C)c1	x	x	-1	x	12	x	x
O=C(CSc1nnc(C2CC2)n1Cc1ccccc1)N1CCN(S(=O)(=O)c2ccccc2)CC1	-3	6	1	-5	-1	x	x
Cc1cccc(OCc2ccc(-c3nc(C#N)c(NCCN(C)C)o3)o2)c1	x	x	-2	x	20	x	x
COc1cccc(-n2cc(CN(C)Cc3nc(Cc4cccc(F)c4)no3)cn2)c1	6	-3	16	-3	-3	4%	1%
O=C(Nc1cccc(Cl)c1)c1nc[nH]c1C(=O)NCCCCNC(=O)c1[nH]cnc1C(=O)Nc1cccc(Cl)c1	-3	-4	x	x	x	x	x
CCCCNC(=O)CCCn1c(=O)c2ccccc2n(Cc2ccc(Cl)cc2)c1=O	x	x	-1	x	1	x	x
SMILES	D2 ag-1	D2 PAM-1	D2 ag-2	D2 antagonist	D2 PAM-2	D3 ag	D2 ag-3
Cc1cccc(N2CCN(Cc3cn(C)nc3-c3ccccc3F)CC2)n1	u	-7	51*	30*	-24	1%	17%
Cn1c(=O)cc(SCC(=O)N2CCN(Cc3ccc4c(c3)OCO4)CC2)c2ccccc21	6	3	38*	41*	-10	1%	11%
CCOc1ccc(S(=O)(=O)NCC(c2ccc(N(C)C)cc2)N2CCCC2)cc1 (stereo not given)	x	x	-4	x	2	x	x
COC(=O)c1[nH]c2cccc(OC)c2c1NC(=O)CCN1CCN(c2ccccc2OC)CC1	4	-13	53*	83*	-20	-8%	20%
COc1ccccc1CNC(=O)Cc1c(C)c2c(cc(C)c3c(C)coc32)oc1=O	x	x	1	x	18	x	x
COc1ccc(CNCC2COc3ccccc3O2)cc1 (stereo not given)	-6	-26	63*	140*	-34	15%	9%
COc1ccccc1NC(=S)N(CCCN(C)C)Cc1cc2cc3c(cc2[nH]c1=O)OCO3	-4	-3	x	-7	15	x	x
COc1ccccc1CN1CCN(Cc2nc(-c3ccc(C)cc3)oc2C)CC1	-4	-5	0	-1	-6	x	x
Cc1ccc(S(=O)(=O)N2CCOCC2)cc1NC(=O)CNCC1CCCCC1	u	-2	53*	50*	-16	u	u
COc1cc2[nH]c(=O)n(Cc3ccc(C(=O)N4CCN(c5cc(Cl)ccc5C)CC4)cc3)c(=O)c2cc1OC	x	x	0	x	-10	x	x
CS(=O)(=O)c1ccccc1-c1nnc(-c2ccc(Cl)cc2)o1	0	-4	0	19	-2	x	x
Cn1cc[nH]c1=S	-4	11	25	-4	-12	-3%	-4%
CCCCC(=O)Nc1ccc2c(c1)nc(CCN1CCN(c3ccccn3)CC1)n2C	14	-5	67*	51*	-24	u	u
Cc1ccc(-c2nc(NC(=O)CSc3nc(C)nc4sc5c(c34)CCCC5)ns2)cc1	x	x	1	x	11	x	x
COc1cc2c(cc1OC)C(c1ccc(F)cc1)N(c1cccc(C#N)c1)C(=O)C2 (stereo not given)	x	x	1	x	7	x	x
CN(C)C(=O)c1ccc(NC(=O)Cn2nnnc2-c2ccccc2F)cc1	x	x	x	x	6	x	x
O=S(=O)(NCC(c1cccnc1)N1CCN(Cc2ccccc2)CC1)c1cc(F)ccc1F (stereo not given)	11	-5	70*	43*	-15	4%	17%
CCCn1c(SCC(=O)N2CCc3ccccc32)nnc1-c1ccco1	-3	-8	1	-10	2	x	x
